“And” between values parts separate entries of the source, which are not always exact repeats. Equal entries are not always repeated. Where two headings read alike, the source gives them in different places.
How the values were obtained:
BRSK1 = details: concentration: 1 μM, replicates: in singlicate; n = 1
BRSK2 = details: concentration: 1 μM, replicates: in singlicate; n = 1
BTK = details: concentration: 1 μM, replicates: in singlicate, n = 1
BUB1 = details: concentration: 1 μM, replicates: in singlicate, n = 1
CAMK1B = details: concentration: 1 μM, replicates: in singlicate, n = 1
CAMK1D = details: concentration: 1 μM, replicates: in singlicate, n = 1
CAMK1G = details: concentration: 1 μM, replicates: in singlicate; n = 1
CAMK1 = details: concentration: 1 μM, replicates: in singlicate, n = 1
CAMK2A = details: concentration: 1 μM, replicates: in singlicate; n = 1
CAMK2B = details: concentration: 1 μM, replicates: in singlicate; n = 1
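Also: KINOMEscan kinase panel screen.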

Structure (SMILES) | %Inh (BRSK1) | %Inh (BRSK2) | %Inh (BTK) | %Inh (BUB1) | %Inh (CAMK1B) | %Inh (CAMK1D) | %Inh (CAMK1G) | %Inh (CAMK1) | %Inh (CAMK2A) | %Inh (CAMK2B) | %Inh (BTK; 1 µM) | %Inh (BUB1; 1 µM) | %Inh (CAMK1B; 1 µM) | %Inh (CAMK1D; 1 µM) | %Inh (CAMK1; 1 µM)
COc1ccc(NC(=O)Nc2ccc(C)c(-c3ccc(C(=O)Nc4ccncc4)cc3)c2)cc1 [GSK1398475] | 0% | 0% | 0% | 28% | 1% | 3% | 0% | 4% | 0% | 0% |  |  |  |  | 
COc1ccc(Nc2nccc(N3CCC(NC(=O)Nc4ccc5c(c4)OCO5)C3)n2)cc1 (stereo not shown) [GSK1379745] | 0% | 2% | 32% | 33% | 0% | 8% | 4% | 8% | 0% | 1% |  |  |  |  | 
CS(=O)(=O)CCNCc1nc(-c2ccc3ncnc(Nc4ccc(OCc5cccc(F)c5)c(Cl)c4)c3c2)cs1.Cl [GW583340] | 0% | 0% | 0% | 0% | 6% | 15% | 2% | 20% | 0% | 0% |  |  |  |  | 
COC(=O)c1cccc(NC(=O)NCCNc2ccnc(Nc3ccc(F)cc3)n2)c1 [GSK1379883] | 0% | 0% | 0% | 10% | 2% | 21% | 0% | 27% | 0% | 0% |  |  |  |  | 
Cn1cc(-c2ccc3c(c2)CCN3C(=O)Cc2cccc(C(F)(F)F)c2)c2c(N)ncnc21 [GSK2606414] | 12% | 0% | 0% | 6% | 11% | 10% | 0% | 4% | 0% | 0% |  |  |  |  | 
Cn1ccc2ncnc(Oc3ccc(NC(=O)Nc4cccnc4)c(Cl)c3)c21 | 6% | 0% | 0% | 5% | 0% | 0% | 27% | 21% | 0% | 18% |  |  |  |  | 
OCCOCCn1ccc2ncnc(Nc3ccc(Oc4cccc(Cl)c4)c(Cl)c3)c21 | 0% | 33% | 0% | 0% | 0% | 0% | 0% | 0% | 0% | 0% |  |  |  |  | 
CSc1ccc(NC2=C(c3ccccc3Cl)C(=O)NC2=O)cc1 [SB-342411] | 0% | 12% | 0% | 0% | 0% | 22% | 19% | 3% | 18% | 13% |  |  |  |  | 
Nc1nc(-c2ccccn2)c(-c2ccnc3ccccc23)s1 [GW548057] | 0% | 0% | 8% | 39% | 33% | 8% | 0% | 4% | 1% | 0% |  |  |  |  | 
Cl.Fc1ccccc1COc1ccc(Nc2ncnc3ccc(-c4nnc(C(F)(F)F)o4)cc23)cc1Cl [GW424170] | 0% | 0% | 0% | 0% | 0% | 8% | 0% | 13% | 0% | 0% |  |  |  |  | 
Cc1cccc(-c2nc(Nc3ccc4[nH]nnc4c3)c3ccccc3n2)n1 [GW867587] | 0% | 0% | 0% | 13% | 0% | 0% | 0% | 0% | 0% | 8% |  |  |  |  | 
Nc1nc(-c2ccc3c(N)n[nH]c3c2)cc(N2CCCCC2)n1 [GSK2228768] | 5% | 0% | 0% | 21% | 8% | 5% | 0% | 13% | 0% | 0% |  |  |  |  | 
COc1ccc(Nc2nccc(N3CCC(NC(=O)c4cccc(NC(C)=O)c4)C3)n2)cc1 (stereo not shown) [GSK1379732] | 0% | 0% | 36% | 54% | 9% | 8% | 0% | 13% | 0% | 0% |  |  |  |  | 
CSc1nn2c(=O)cc(N3CCOCC3)nc2n1Cc1cccc(Cl)c1Cl [GSK2347225] | 0% | 0% | 0% | 0% | 0% | 8% | 17% | 0% | 0% | 0% |  |  |  |  | 
COc1cc2c(Nc3cccc(NC(=O)c4ccccc4)c3)ncnc2cc1OCCCN1CCOCC1 [GSK223810] | 0% | 10% | 0% | 31% | 37% | 18% | 0% | 32% | 0% | 0% |  |  |  |  | 
FC(F)(F)c1cc(Nc2nccc(-c3c(-c4ccc(Cl)cc4)nn4ncccc34)n2)ccc1Cl [GW829351] | 0% | 0% | 0% | 19% | 0% | 0% | 0% | 0% | 30% | 27% |  |  |  |  | 
CC(C)N1CCC(n2cnc(-c3ccc(F)cc3)c2-c2ccnc(N)n2)CC1 [SB-223132] | 0% | 0% | 13% | 15% | 0% | 0% | 0% | 0% | 4% | 0% |  |  |  |  | 

Structure (SMILES) | %Inh (BRSK1) | %Inh (BRSK2) | %Inh (BTK) | %Inh (BUB1) | %Inh (CAMK1B) | %Inh (CAMK1D) | %Inh (CAMK1G) | %Inh (CAMK1) | %Inh (CAMK2A) | %Inh (CAMK2B) | %Inh (BTK; 1 µM) | %Inh (BUB1; 1 µM) | %Inh (CAMK1B; 1 µM) | %Inh (CAMK1D; 1 µM) | %Inh (CAMK1; 1 µM)
Fc1ccc(Nc2nccc(-c3c(-c4ccc(Cl)cc4)nn4ncccc34)n2)cc1F [GW829058] | 0% | 4% | 75% | 35% | 13% | 32% | 0% | 22% | 16% | 18% |  |  |  |  | 
c1ccc(-c2ccc3c(-c4ccnc(Nc5ccc6c(c5)OCCO6)n4)cnn3n2)cc1 [GW818941] | 0% | 0% | 14% | 28% | 12% | 8% | 0% | 29% | 0% | 5% |  |  |  |  | 
CCn1c(-c2ccncc2)nc2cnccc21 [SB-735216] | 0% | 0% | 28% | 15% | 45% | 6% | 0% | 0% | 0% | 0% |  |  |  |  | 
Cc1cc(N2CCC(NS(=O)(=O)c3ccc(F)cc3)CC2)nc(Nc2cccc(C#N)c2)n1.O=C(O)C(F)(F)F [GSK1653537] | 7% | 0% | 0% | 0% | 0% | 8% | 0% | 16% | 0% | 0% |  |  |  |  | 
Fc1ccc(-c2ncn(CCCNCc3ccccc3)c2-c2ccncc2)cc1 | 0% | 0% | 0% | 12% | 0% | 4% | 0% | 2% | 21% | 6% |  |  |  |  | 
Fc1cccc(COc2ccc(Nc3ncnc4nn5ccccc5c34)cc2Cl)c1 [GW689066] | 0% | 0% | 15% | 49% | 15% | 21% | 0% | 19% | 0% | 0% |  |  |  |  | 
O=C(Nc1ccccc1)Nc1ccc(Oc2ccc3nccn3n2)cc1 | 0% | 0% | 0% | 0% | 0% | 0% | 0% | 0% | 0% | 0% |  |  |  |  | 
O=c1cc(N2CCOCC2)nc2n(Cc3cccc(Cl)c3)ccn12 [GSK2296823] | 25% | 0% | 0% | 18% | 22% | 22% | 0% | 0% | 0% | 0% |  |  |  |  | 
COC(=O)c1c(-c2ccccc2)c2cc(Cl)ccc2c(=O)n1Cc1ccc(S(C)(=O)=O)cc1 | 0% | 0% | 25% | 0% | 0% | 0% | 9% | 2% | 0% | 0% |  |  |  |  | 
Nc1nc(-c2cccnc2)c(-c2ccnc3ccccc23)s1 [GW684083] | 10% | 0% | 8% | 58% | 0% | 6% | 0% | 8% | 0% | 0% |  |  |  |  | 
COc1cc2ncnc(Nc3ccc(OCc4ccccc4Br)c(Cl)c3)c2cc1OC.Cl [GI261590] | 0% | 37% | 0% | 66% | 21% | 0% | 0% | 12% | 0% | 0% |  |  |  |  | 
COc1ccc(-c2nc3n(c2-c2ccncc2)CCC3)cc1 [SKF-104493] | 0% | 0% |  |  |  |  | 0% |  | 0% | 0% | 14% and 0% | 67% and 78% | 0% and 26% | 12% and 7% | 0% and 7%
Fc1cccc(COc2ccc(Nc3ncnc4sc(-c5ccc[nH]5)cc34)cc2Cl)c1 [GW707818] | 1% | 16% | 5% | 25% | 9% | 22% | 0% | 25% | 0% | 0% |  |  |  |  | 
FC(F)(F)c1ccc(-c2nn3ncccc3c2-c2ccnc(Nc3cccc(C(F)(F)F)c3)n2)cc1 [GW828205] | 0% | 0% | 49% | 0% | 0% | 18% | 0% | 11% | 0% | 0% |  |  |  |  | 
Cc1ccc(C)c(NC(=O)NCCNc2ccnc(Nc3ccc(F)cc3)n2)c1 [GSK1379878] | 0% | 0% | 0% | 14% | 28% | 2% | 62% | 5% | 0% | 0% |  |  |  |  | 
CNc1nccc(-c2c(-c3ccc(F)cc3)ncn2CCCN2CCOCC2)n1 [SB-222516] | 0% | 3% | 0% | 0% | 0% | 0% | 0% | 0% | 8% | 16% |  |  |  |  | 
CC(=O)Nc1n[nH]c2ncc(-c3ccccc3)cc12 [SB-548492] | 21% | 0% | 0% | 0% | 0% | 18% | 0% | 35% | 4% | 0% |  |  |  |  | 

Reference: publication PMC5540273 (PLoS ONE, 2017)
